SRC3 inh = inhibits human SRC3 coactivator. Q9Y6Q9. HEK293 GAL4-SRC3 luciferase reporter, luminescence. inhibition, % at 3.6 µM. actives 0.17% (n = 360,000). AID 588352;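 active means inhibition above a per-campaign cutoff, the mean of all compounds plus 3 SD, cut at about 60% in these data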;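 further: 0% = DMSO-treated cells and 100% = gossypol-treated cells at 36 µM; higher means less SRC3-driven luciferase light from the GAL4 reporter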
LRH-1 inv ag = NR5A2 inverse agonism in reporter assay | O00482 | actives 0.13% (n = 360,000) | AID 602396 | HEK293T StAR-luciferase reporter, LRH-1 transfected, 24 h | inhibition, % at 3.6 µM;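 active means inhibition above the mean inhibition of all tested compounds plus 3 SD, cut at about 73% in these data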;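 further: 0% = DMSO wells and 100% = reporter-only cells lacking LRH-1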
Target sequence (O00482 whole entry, looked up): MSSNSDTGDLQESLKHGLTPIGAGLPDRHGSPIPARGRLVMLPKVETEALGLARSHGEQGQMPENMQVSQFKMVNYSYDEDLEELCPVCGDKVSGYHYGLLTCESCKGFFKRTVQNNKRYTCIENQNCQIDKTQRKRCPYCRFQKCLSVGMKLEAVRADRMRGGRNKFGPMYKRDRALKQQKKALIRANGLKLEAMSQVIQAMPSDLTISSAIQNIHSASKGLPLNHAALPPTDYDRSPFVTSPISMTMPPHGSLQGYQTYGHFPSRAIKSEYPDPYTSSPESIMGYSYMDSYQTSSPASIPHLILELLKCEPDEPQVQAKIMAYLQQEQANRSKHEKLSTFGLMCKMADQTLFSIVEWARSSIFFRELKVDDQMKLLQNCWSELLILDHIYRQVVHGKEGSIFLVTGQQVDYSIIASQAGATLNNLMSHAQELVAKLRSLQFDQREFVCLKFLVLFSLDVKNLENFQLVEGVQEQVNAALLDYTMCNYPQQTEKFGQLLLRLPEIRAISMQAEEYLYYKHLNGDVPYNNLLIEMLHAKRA
GalR3 antag = antagonists of human GalR3. O60755. HEK293 GalR3-CNG cAMP membrane potential fluorescence; galR3 body fused to GalR1 C-terminus. inhibition, % at 3 µM. actives 0.44% (n = 360,000);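 active means inhibition above the screen-wide average plus 3 SD, cut at about 13% in these data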;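 further: forskolin and galanin both at EC90 stimulate the cells; cAMP rise reported by CNG channel membrane potential dye signal; 0% = forskolin plus galanin with DMSO and 100% = forskolin alone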
NCOA2 inhibitor = human SRC2 (NCOA2) inhibition; Q15596; actives 0.17% (n = 370,000); inhibition, % at 9 µM; HEK293 GAL4-SRC2 luciferase reporter, luminescence;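 active means inhibition above the mean inhibition of all tested compounds plus 3 SD, set per campaign, cut at about 52% in these data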;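 further: 0% = DMSO treated cells and 100% = cells given Gossypol at 36 µM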
COUP-TFII inh = NR2F2 (human) inhibition, primary screen; P24468; HEK293T NGFI-A luciferase reporter, luminescence; inhibition, % at 8.6 µM; actives 0.7% (n = 370,000); AID 686940;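 active means inhibition above a per-plate cutoff, mean inhibition of test wells between control levels plus 3 SD, cut at about 38% in these data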;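 further: cells cotransfected with COUP-TFII expression vector driving the NGFI-A reporter; 0% = median of COUP-TF2 test wells and 100% = reporter-only cells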
SRC1 inh = inhibitors of human steroid receptor coactivator 1 (SRC1); Q15788; HEK293 GAL4-SRC1 luciferase reporter, luminescence; inhibition, % at 3.6 µM; actives 0.12% (n = 360,000); AID 588354;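 active means inhibition above the campaign mean plus 3 SD, with each screening campaign given its own cutoff, cut at about 60% in these data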;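 further: 0% = DMSO treated cells and 100% = gossypol at 36 µM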
GalR3 conf = confirmation of human galanin receptor 3 antagonists | shares compounds with GalR3 antag | inhibition, % at 3 µM | HEK293 GalR3 CNG cAMP biosensor, membrane potential fluorescence; galR3 fused to GalR1 carboxy tail; challenged with forskolin and galanin at EC90 | actives 59% (n = 1,600);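 active means inhibition above the primary screen's cutoff, the mean inhibition of all screened compounds plus 3 SD, cut at about 13% in these data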;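 further: 0% = forskolin plus galanin and 100% = forskolin alone with DMSO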
HEK-CNG parental = parental cell agonism counter-screen for GalR3 antagonists; shares compounds with GalR3 antag; HEK293-CNG parental cells, cAMP membrane potential fluorescence; normalised: DMSO wells 0%, forskolin wells 100%; activation, % at 3 µM; actives 10% (n = 1,600); in the data active means activation above about 1.3%
VP16 Luc counter = counter-screen for COUP-TFII antagonists: inhibitors of VP16 | shares compounds with COUP-TFII inh | HEK293 Gal4-VP16 luciferase reporter, luminescence | actives 25% (n = 2,500) | inhibition, % at 8.5 µM | AID 687007; in the data active means inhibition above about 13%
NR2F2 inh conf = COUP-TFII (NR2F2) inhibition, confirmation assay | shares compounds with COUP-TFII inh | inhibition, % at 8.5 µM | actives 45% (n = 2,500) | HEK293 NGFI-A luciferase reporter, luminescence;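 active means mean inhibition over three repeats above a set limit taken from the earlier primary screen, cut at about 38% in these data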;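 further: 100% = cells given the luciferase reporter alone without the COUP-TF2 vector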
An asterisk follows results filed as active; / = no result shown; ! = not active in a repeat. Most compounds without a hit are left out; they make up all but 1.1% or so of the library.

SMILES	SRC3 inh	LRH-1 inv ag	GalR3 antag	NCOA2 inhibitor	COUP-TFII inh	SRC1 inh	GalR3 conf	HEK-CNG parental	VP16 Luc counter	NR2F2 inh conf
CCC(=NCCC(c1ccccc1)c1ccccc1)c1c(O)[nH]c(=O)[nH]c1=O	-25	0	26*	2	-1	6	38*	0	/	/
O=C(NCCCN1CCOCC1)C(Cl)(Cl)Cl	5	-11	-4	2	7	-4	/	/	/	/
O=C1NC2C(=CC(O)C(O)C2O)c2cc3c(cc21)OCO3 (stereo unspecified)	91*	97*	-2	75*	78*	94*	/	/	11	58*
N#Cc1ncc(N=Cc2ccc(N(CCCl)CCCl)cc2)s1	3	12	-7	7	-7	-9	/	/	/	/
COc1ccc(CN2Cc3cnnn3-c3ccccc3C2C#N)cc1 (stereo unspecified)	46	36	-5	43	59*	23	/	/	26*	13
O=C(N/N=C/c1c(O)n(CCc2ccc(F)cc2)c(=O)[nH]c1=O)c1ccncc1	11	-7	25*	-13	17	2	19*	0	/	/
N#Cc1cn(C2OC(CO)C(O)C2O)c2ncnc(N)c12 (stereo unspecified)	55	97*	68*	61*	47*	45	76*	0	-8	2
Cc1[nH]c2ccc(OC(F)(F)F)cc2c1CCNCc1cccc([N+](=O)[O-])c1	3	2	-13	6	12	-17	/	/	/	/
COc1ccc(-n2c(O)c(C=NCc3ccc4c(c3)OCO4)c(=O)[nH]c2=O)cc1	1	6	14*	-12	0	20	0	0	/	/
O=[N+]([O-])c1ccccc1-c1cc(-c2ccccc2)cc(-c2ccccc2)[n+]1Cc1ccccc1Cl	/	/	-12	-23	56*	/	/	/	14*	44*
O=C(O)C(Cl)(Cl)Cl	-15	-19	1	-17	12	2	/	/	/	/
COC1C(O)C(C)OC(OC2CCC3(C)C(CCC4C3C(O)CC3(C)C(C5=CC(=O)OC5)CCC43O)C2)C1O (stereo unspecified)	90*	101*	28*	58*	77*	87*	/	/	54*	79*
O=C(COc1ccc(Cl)cc1)NCCc1cnc[nH]1	4	-11	-8	-5	-3	3	/	/	/	/
Nc1cc(Cl)c2nonc2c1[N+](=O)[O-]	-18	14	35*	-122	-8	-3	20*	1	/	/
Clc1ccccc1Nc1ncnc(-n2cccc2)n1	-78	-116	-2	-85	-29	-62	/	/	/	/
Oc1ccc(CCNCc2cc3c(cc2Br)OCO3)cc1	4	12	-6	-10	-20	6	/	/	/	/
COc1ccc(C(c2nnnn2-c2ccc(OC)cc2)N2CCC(n3c(=O)[nH]c4ccccc43)CC2)cc1 (stereo unspecified)	17	12	-5	10	5	24	/	/	/	/
COC(=O)C1=C(c2cccc(C#N)c2)C[C@@H]2CC[C@H]1N2C(=O)NCc1ccco1	4	-10	-7	-16	-22	-5	/	/	/	/
c1ccc(-c2nnc(C3CC(c4cccnc4)=NO3)o2)cc1 (stereo unspecified)	-16	-5	-6	3	9	-8	/	/	/	/
CCOc1ccc(-c2cc(C(=O)N3CCC4(CC3)OCCO4)c3ccccc3n2)cc1	-2	-7	-5	-4	-20	-46	/	/	/	/
O=C(c1ccc(C(F)(F)F)cc1)C1CCCN(Cc2ccncc2)C1 (stereo unspecified)	20	21	4	22	46*	-6	/	/	7	18
COc1ccc(CNCCc2c(C)[nH]c3ccc(OC(F)(F)F)cc23)c(OC)c1	7	26	24*	21	51*	7	90*	0	2	45*
CCCCCN1C(=O)c2cc(OC)ccc2[C@@]2(C(=O)OCC)Cc3cc(Cl)ccc3[C@@H]12	/	22	36*	-3	36	/	52*	2.6*	/	/
C[C@]12CC[C@H](O)C[C@H]1CC[C@@H]1[C@@H]2C[C@@H](O)[C@]2(C)[C@@H](C3=CC(=O)OC3)CC[C@]12O	75*	103*	12	33	81*	46	/	/	29*	58*
COC(=O)C1=C(c2ccc(-c3ccccc3)c(F)c2)C[C@@H]2CC[C@H]1N2C(=O)NCCOc1ccc(OC)cc1	9	-1	-3	26	40*	12	/	/	2	6
SMILES	SRC3 inh	LRH-1 inv ag	GalR3 antag	NCOA2 inhibitor	COUP-TFII inh	SRC1 inh	GalR3 conf	HEK-CNG parental	VP16 Luc counter	NR2F2 inh conf
Cc1cc(=O)oc2cc(OCC(=O)N3C[C@H]4C[C@@H](C3)c3cccc(=O)n3C4)ccc12	8	-7	-7	-24	-2	-1	/	/	/	/
C1=CC(Cc2cncs2)c2ccccc21 (stereo unspecified)	3	-16	-4	2	0	-7	/	/	/	/
C[C@]12CC[C@H]3C(CCC4(O)CC(O)CC[C@]34C=O)C1=CC[C@H]2c1ccc(=O)oc1 (stereo partly specified)	44	40	17*	-17	36	26	42*	2.7*	/	/
O=C1C2CC=CCC2C(=O)N1SC(Cl)(Cl)Cl (stereo unspecified)	/	/	35*	-8	15	/	/	/	/	/
CO[C@H]1C=C2CCN(C)[C@H]2C2c3cc4c(cc3C(=O)O[C@@H]21)OCO4 (stereo partly specified)	-19	12	-1	9	5	-45	/	/	/	/
CN(C)c1ccc(/C=C/c2cc[n+](C)c3ccccc23)cc1	67*!	86*	-5	-80	84*	68*!	/	/	23*	82*

Screening data (PubChem BioAssay)
